Nrf2 ARE act – qHTS of Nrf2 Activators | AREc32 ARE-luciferase reporter (MCF7-derived line), luminescence, 24 h | Potency, µM (doses to about 46.1 µM), for the others: at the highest dose activation, hits mostly activators | 0.31% of 410,000 active | AID 624171, 2012; also: potency is read from the fitted curve at half-maximal effect; % of control where 0% means no effect; nearly all actives have a fitted effect of over 65% in size
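ARE-driven firefly luciferase activity in AREc32 cells measured after a 24 hr compound exposure at 37 deg C, using Steady-Glo reagent and a 30 min room-temperature hold.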
Nrf2 inh – Nrf2 qHTS screen for inhibitors; A549 ARE-Fluc reporter, luciferase luminescence, 18-24 h; 2.1% of 360,000 active; Potency, µM (titrated, usually from 46 µM), inactives show at the top dose activity change, negative = inhibition, hits mostly inhibitors; AID 504444, 2011; also: potency is read from the fitted curve at half-maximal effect; % is scaled to controls: 0 for no effect and ±100 for the full control effect; nearly all actives have a fitted effect of over 60% in size
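A549 ARE_Fluc cells (5000/well, 5% FBS OPTI-MEM) pre-incubated 2 h, then treated with compounds 18-24 h at 37C/5% CO2 in concentration-response. CellTiter-Fluor viability read first; BugLite luciferase luminescence after 15 min at room temperature gives Nrf2 activity.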
ERG Ets-DNA blk – qHTS for Small Molecule Inhibitors of the ERG Ets/DNA interaction; 0.028% of 370,000 active; Potency, µM (doses to about 76.9 µM), for inactives: at the top dose FP activity, negative = inhibition, usual class: inhibitors; AID 624246, 2012; fluorescence polarization, His-ERG Ets domain / labelled DNA; active = well fitted inhibition curve with a large enough effect in the polarisation, with a control signal flat; inconclusive = small, poorly fitted or top-dose-only effect, or effect the other way, or a change in a side signal; inactive = no such curve, though single readings can be large or run the other way; the % refers to the polarisation;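 also: polarization taken with two DNA probes labelled with fluorescein and Texas red; potency is read from the fitted curve at half-maximal effect; % of control where 0% means no effect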
Target sequence (P11308 whole entry, looked up, the tested form may be a part): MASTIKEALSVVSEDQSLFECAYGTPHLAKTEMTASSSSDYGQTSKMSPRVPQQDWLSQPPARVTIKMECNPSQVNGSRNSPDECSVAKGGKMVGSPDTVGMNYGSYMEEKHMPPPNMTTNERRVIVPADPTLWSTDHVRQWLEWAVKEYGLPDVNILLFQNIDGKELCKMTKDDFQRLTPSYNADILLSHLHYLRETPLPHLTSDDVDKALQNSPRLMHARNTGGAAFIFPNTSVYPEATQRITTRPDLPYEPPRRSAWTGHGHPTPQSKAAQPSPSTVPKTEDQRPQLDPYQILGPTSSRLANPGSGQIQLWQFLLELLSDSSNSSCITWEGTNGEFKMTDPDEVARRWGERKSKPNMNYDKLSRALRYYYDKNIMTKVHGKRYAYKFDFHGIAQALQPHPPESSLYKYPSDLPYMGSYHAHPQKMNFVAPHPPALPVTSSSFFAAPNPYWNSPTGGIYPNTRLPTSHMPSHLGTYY
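His-tagged ERG Ets domain (1 uM in the protein solution; 300mM KCl, 50mM Tris-HCl, 1mM EDTA, 1mM DTT, pH 7.5) received compound, then a probe mix of 5 nM fluorescein-DNA and 100nM Texas-615-DNA. Fluorescence polarization was read for both dyes.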
A549 viability – Nrf2 qHTS screen for inhibitors: counterscreen for cytotoxicity; Potency, µM (series often up to 46 µM), for the others: at the highest dose activity change, negative = cytotoxicity, hits mostly inhibitors; 0.16% of 390,000 active; A549 ARE-Fluc cells, CellTiter-Fluor viability, 18-24 h; also: potency is read from the fitted curve at half-maximal effect; % is scaled to controls: 0 for no effect and ±100 for the full control effect
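A549 ARE_Fluc cells in 5% FBS OPTI-MEM were exposed to compounds in concentration-response for 18-24 h at 37 deg C. Viability was read by CellTiter-Fluor fluorescence (Ex 405/Em 525) after 30 min, before the luciferase read.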
12-LOX inh – Primary qHTS assay for inhibitors of human arachidonate 12S-lipoxygenase (ALOX12): Round 2; AID 1671190, 2021; 1.1% of 580,000 active; Polyunsaturated fatty acid lipoxygenase ALOX12 (Homo sapiens), P18054; Potency, µM (highest dose often 108 µM), for inactives: at the top dose activity change, negative = inhibition, usual class: inhibitors; purified 12hLO, xylenol orange hydroperoxide absorbance; also: potency is read from the fitted curve at half-maximal effect; % is scaled to controls: 0 for no effect and ±100 for the full control effect
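Purified human 12hLO at 150 nM in 25 mM Hepes, 0.01% Triton X-100, pH 7.0, preincubated 15 min at room temperature with compound. Reaction started with 40 uM arachidonic acid, 30 min at room temperature. Hydroperoxide measured by Fe-xylenol orange, 573/405 nm absorbance ratio.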
LDHA inh – qHTS assay for inhibitors of human lactate dehydrogenase; L-lactate dehydrogenase A chain (Homo sapiens), P00338; purified LDHA, NADH/diaphorase-resazurin fluorescence; stronger effect = lower value; activity change, % (values are at about 110 or 230 µM); 0.15% of 480,000 active; AID 1347041, 2019; in the data active = activity change below about -30%; inconclusive = mostly about -25% to -30%;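 also: plate controls were DMSO wells for no effect and wells without enzyme for full effect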
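Resorufin fluorescence (ex540/em590), read at 0 and 20 min after diaphorase/resazurin addition, reports the NADH left after a 5 min room-temperature reaction of 2 nM human LDH5 with 0.06 mM NADH and 0.2 mM pyruvate.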
The depositor's hits bear a star; ? = inconclusive; . = not tested or not shown; [ ] = dose if it differs, or a comment. Most compounds without a hit are left out; they make up all but 2.7% or so of the library. Unless noted, calls follow the shape of the dose curve; as a rule, active = well fitted curve in the direction sought with a large enough effect; inconclusive = small, poorly fitted or top-dose-only effect, or another doubt; inactive = no such curve, though single readings can be large; an effect the other way counts as inactive or inconclusive.

SMILES | Nrf2 ARE act | Nrf2 inh | ERG Ets-DNA blk | A549 viability | 12-LOX inh | LDHA inh
N#CC(C#N)=C(Nc1ccc(F)cc1)SCc1cccc(F)c1 | ? | 4.61µM* | 7.7% | ? | -26.1% | -0.3
Oc1ccc(Nc2nc(-c3ccc(F)cc3F)cs2)cc1 | . | . | . | . | 7.94µM* | -3.3
COc1ccc2[nH]c(=O)c(CNc3cc(C)ccc3C)cc2c1 | 2.4% | 18.4µM* | 17.1% | ? | 21.3% | 5.8
CCn1nc(C)c(CNC(=O)c2cc(COc3ccc4ncccc4c3)on2)c1C | . | . | . | . | 13.1% | .
COc1ccc(-c2nc(N)n(S(=O)(=O)c3ccc(C)cc3)n2)cc1 | 5.9% | -7.8% | 0.7% | 2.0% | ? | -0.9
Cc1ccc(CNC(=O)c2cnn(-c3cccc(C)c3)c2C2CCN(C(=O)OC(C)(C)C)CC2)cc1 | -0.4% | 18.4µM* | 1.1% | -27.2% | -19.4% | 3.2
CC1(C)Cc2c(C#N)c(Nc3ccccc3)n3c(SCC(=O)O)nnc3c2CO1 | . | . | . | . | -26.2% | 18.4
COc1ccc(C(=O)NNC(=O)C(=O)Nc2ccc(C)cc2)cc1 | 2.8% | -10.2% | -9.9% | -0.7% | ? | -11.9
O=C(OCc1ccc(I)cc1)c1ccc([N+](=O)[O-])cc1 | . | . | . | . | 0.0% | 1.7
CCN(C(=O)c1ccco1)c1nc(-c2ccc(C)cc2)cs1 | . | . | . | . | 8.4% | 7.9
CC(=O)NC1C(=O)N(CCN2CCOCC2)c2ccc(Cl)cc21 (stereo not given) | -0.3% | -1.3% | 1.1% | 7.6% | 39.8µM* | 9.9
O=C(O)CN1C(=O)/C(=C\c2ccccc2OCc2ccc(Cl)cc2Cl)SC1=S | 19.1%[9.22 µM] | 4.5% | 11.8% | -11.3% | -41.7% | -8.5
O=c1[nH]ncc(N/N=C\c2cccs2)c1Cl | 4.47µM* | -7.8% | -3.8% | 1.0% | -6.1% | -1.7
Cc1cc(C)nc(/N=c2/ssnc2Cl)c1 | -0.3% | ? | 9.1% | -2.4% | 8.91µM* | -5.4
Cn1c(=O)c2c(nc(N3CCCCCC3)n2Cc2cccc3ccccc23)n(C)c1=O | -0.5% | ? | -10.5% | 23.1µM* | 11.6% | -2.1
COc1ccc2cc(C(=O)NCC3(N(C)C)CCCCCC3)[nH]c2c1 | . | . | . | . | ? | -12.3
O=C(CSc1nnc(Cn2nnc3ccccc32)o1)N(Cc1ccc(F)cc1)c1ccccc1 | 4.9% | 5.8µM* | . | ? | 14.7% | -8.1
O=C(NC(=S)Nc1cccc(O)c1)C12CC3CC(CC(C3)C1)C2 | 0.4% | . | . | . | 22.4µM* | -2.3
Cc1ccn2c(Nc3ccc(F)cc3)c(-c3ccccn3)nc2c1 | 1.3% | 16.4µM* | -4.0% | ? | -5.5% | 0.3
CCOC(=O)C(=Cc1ccc(OCc2ccc([N+](=O)[O-])cc2)c(OC)c1)C(=O)OCC | ? | ? | 8.5% | ? | 166.5% | -7.7
O=C(N/N=C/c1ccc([N+](=O)[O-])o1)C1CCCC1 | -0.8% | 16.4µM* | 6.7% | ? | 0.0% | -6.6
CCn1c(=O)c2c(nc3n2CCCN3Cc2ccccc2)n(C)c1=O | 0.4% | -24.3% | -12.8% | -5.8% | -1.0% | -0.1
C/C(=N\NC(=S)Nc1cccc(C)c1)c1cc2ccccc2o1 | 4.0% | -29.1% | 2.3% | -5.6% | 35.5µM* | -5.2
CNC(=S)NNC(=O)c1ccccn1 | . | . | . | . | 38.4% | -2.5
N#Cc1c(-c2ccccc2)cc(-c2cccs2)nc1SCC(O)CS(=O)Cc1ccccc1 (stereo not given) | . | . | . | . | -4.4% | 2.6
COc1ccc(-c2c[n+]3c(n2-c2ccccc2)SCC3)cc1OC | -0.1% | -2.2% | 2.4% | -2.3% | -1.0% | -4.6
CC(C)(C)c1ccc(O)c(N=Cc2cc3c(cc2[N+](=O)[O-])OCO3)c1 | 5.8% | ? | -4.3% | 17.5% | 35.5µM* | 13.0

From PubChem BioAssay
